# PubChem BioAssay (Tox21)
# Values without a mark were called inactive. Inconclusive results are not listed. Entries that show only a call come without a potency. Active and inactive are the calls of the source. Calls follow the shape of the dose curve; as a rule, active = well fitted activation curve with a large enough effect in the repeat runs; inconclusive = weak or mixed curves; inactive = flat fitted curve, though single readings scatter.
# Assay: A CellTox Green Cytotoxicity Assay to monitor cytotoxicity in HepG2 cells - 0 hour (AID 1224882); also: nearly all actives have a fitted effect of over 35% in size
# Conditions: CellTox Green fluorescence; series mostly up to 76.8 µM
# How it was run: (§1)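 Cytotoxicity was tracked as dead-cell DNA fluorescence in HepG2 cells treated with test compounds at 37 C; each time-point value comes from one kinetic series spanning 0, 8, 16, 24, 32 and 40 h.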
# Potency is read from the fitted curve at half-maximal effect.
Structure (SMILES),Potency,cytotoxicity
O=C(Nc1ccccc1)c1cc(Cl)ccc1O,inactive,
Cc1ccc(N=Nc2c(O)ccc3ccccc23)c(C)c1,inactive,
C/C=C/C(=O)OCC(C)C,inactive,
CN1CCN(CCCN2c3ccccc3Sc3ccc(C(F)(F)F)cc32)CC1,inactive,
CC(C)(C)c1cc(CCC(=O)OCCSCCOC(=O)CCc2cc(C(C)(C)C)c(O)c(C(C)(C)C)c2)cc(C(C)(C)C)c1O,inactive,
C=Cc1ccncc1,inactive,
CCCCCN=C(N)N/N=C/c1c[nH]c2ccc(OC)cc12,inactive,
O=C1CCCCCCCCCCCCCC1,inactive,
CCN(CC)c1ccc(N=Nc2ccccc2)cc1,inactive,
O=C1CCC/C=C\CCCCCCCCCC1,inactive,
Brc1cc(Br)cc(Br)c1,inactive,
N#Cc1ccc(C/C(=N/NC(=O)Nc2ccc(OC(F)(F)F)cc2)c2cccc(C(F)(F)F)c2)cc1,inactive,
CSc1nnc(C(C)(C)C)c(=O)[nH]1,inactive,
CCOC(=O)OC(=O)OCC,inactive,
CCCCCCCCCC[N+](C)(CCCCCCCCCC)CCC[Si](OC)(OC)OC,inactive,
c1ccc2c(c1)-c1ccc3ccc4cccc5cc-2c1c3c45,inactive,
O=C(CCCCCCCCc1cccnc1)N1CCC(C=C(c2ccccc2)c2ccccc2)CC1,inactive,
CCN(CC)c1ccc(C=O)c(O)c1,inactive,
COc1cc(/C=C/C(=O)CC(=O)/C=C/c2ccc(O)c(OC)c2)ccc1O,43.9 µM (active),

Structure (SMILES),Potency,cytotoxicity
CC(C=O)c1ccccc1 (centres undefined),inactive,
C=CC(=O)O[C@H]1C[C@@H]2CC[C@@]1(C)C2(C)C,inactive,
CCC1(C)C(=O)N(Cl)C(=O)N1Cl (centres undefined),inactive,
CN[C@H]1CC[C@@H](c2ccc(Cl)c(Cl)c2)c2ccc(S(N)(=O)=O)cc21,inactive,
CC/C=C(\C)C=O,inactive,
O=C(Nc1ccc([N+](=O)[O-])cc1)Nc1ccc([N+](=O)[O-])cc1 (tested in a mixture with another compound),inactive,
O=C(NCc1ncc(C(F)(F)F)cc1Cl)c1c(Cl)cccc1Cl,inactive,
CCCCCCCCCCCCS(=O)(=O)Cl,,-7.13% [at 15.8 µM]
Cc1cccc2c1ccc1ccccc12,inactive,
CC(=O)CC(N)=O,inactive,
CCc1cccc(C)c1N(C(=O)C(=O)O)C(C)COC (centres undefined),inactive,
CCC(=O)OC/C=C(\C)CCC=C(C)C,inactive,
CCCCC/C=C\C=C\C(=O)OCC,inactive,
CCCC(C)C=O (centres undefined),inactive,
CC(O)(c1ccc(Cl)cc1)c1ccc(Cl)cc1,inactive,
C=Cc1ccc(O)c(OC)c1,inactive,
Cc1cc(Br)ccc1NC(=O)CCl,inactive,
c1ccc2cc3c4ccccc4c4ccccc4c3cc2c1,inactive,

# Assay: A CellTox Green Cytotoxicity Assay to monitor cytotoxicity in HepG2 cells - 32 hour (AID 1224883); also: nearly all actives have a fitted effect of over 50% in size
# Conditions: CellTox Green fluorescence; series mostly up to 76.8 µM
# How it was run: as §1
Structure (SMILES),Potency,cytotoxicity increase
O=C(Nc1ccccc1)c1cc(Cl)ccc1O,49 µM (active),
Cc1ccc(N=Nc2c(O)ccc3ccccc23)c(C)c1,inactive,
C/C=C/C(=O)OCC(C)C,inactive,
CN1CCN(CCCN2c3ccccc3Sc3ccc(C(F)(F)F)cc32)CC1,21.3 µM (active),
CC(C)(C)c1cc(CCC(=O)OCCSCCOC(=O)CCc2cc(C(C)(C)C)c(O)c(C(C)(C)C)c2)cc(C(C)(C)C)c1O,inactive,
C=Cc1ccncc1,inactive,
CCCCCN=C(N)N/N=C/c1c[nH]c2ccc(OC)cc12,6.01 µM (active),
CCN(CC)c1ccc(N=Nc2ccccc2)cc1,inactive,
N#Cc1ccc(C/C(=N/NC(=O)Nc2ccc(OC(F)(F)F)cc2)c2cccc(C(F)(F)F)c2)cc1,inactive,
CSc1nnc(C(C)(C)C)c(=O)[nH]1,inactive,
CCOC(=O)OC(=O)OCC,inactive,
CCCCCCCCCC[N+](C)(CCCCCCCCCC)CCC[Si](OC)(OC)OC,21.9 µM (active),
CCN(CC)c1ccc(C=O)c(O)c1,inactive,
COc1cc(/C=C/C(=O)CC(=O)/C=C/c2ccc(O)c(OC)c2)ccc1O,49.3 µM (active),
CC(C=O)c1ccccc1 (centres undefined),inactive,
CCC1(C)C(=O)N(Cl)C(=O)N1Cl (centres undefined),inactive,
CN[C@H]1CC[C@@H](c2ccc(Cl)c(Cl)c2)c2ccc(S(N)(=O)=O)cc21,13.8 µM (active),
O=C(Nc1ccc([N+](=O)[O-])cc1)Nc1ccc([N+](=O)[O-])cc1 (tested in a mixture with another compound),21.3 µM (active),
O=C(NCc1ncc(C(F)(F)F)cc1Cl)c1c(Cl)cccc1Cl,21.9 µM (active),
CCCCCCCCCCCCS(=O)(=O)Cl,,-17.3% [at 15.8 µM]
CCc1cccc(C)c1N(C(=O)C(=O)O)C(C)COC (centres undefined),inactive,
CCCCC/C=C\C=C\C(=O)OCC,25.6 µM (active),
CCCC(C)C=O (centres undefined),inactive,
CC(O)(c1ccc(Cl)cc1)c1ccc(Cl)cc1,49 µM (active),
C=Cc1ccc(O)c(OC)c1,inactive,
CC(=O)[C@]1(O)Cc2c(O)c3c(c(O)c2[C@@H](O[C@H]2C[C@H](N)[C@H](O)[C@H](C)O2)C1)C(=O)c1ccccc1C3=O,23.9 µM (active),
c1ccc2cc3c4ccccc4c4ccccc4c3cc2c1,13.9 µM (active),
